Data from PubChem BioAssay (NCATS).
Records with an inconclusive call do not appear. Unmarked numbers belong to inactive results. Active and inactive are the calls of the source. The call rests on the fitted dose curve; in most records, active means well fitted inhibition curve with a large enough effect; inconclusive means small, poorly fitted or top-dose-only effect; inactive means flat fitted curve, though single readings scatter. *1 amine or outer side, *2 acyl side, *3 side chain or, on linkers, in order; H or OH if unused. Where a SMILES comes first, the peptide text is derived from it. [ ]: non-standard residue; d: D form. X13 = O=C(C(CC(O)CO)O[*:1])[*:2]; NMeV = CN[CH](C(=O)O)C(C)C; NMeA = CN[CH](C)C(=O)O; βAla = NCCC(=O)O

These compounds were tested on HaCat (assay: Cytotoxic Profiling of Annotated Libraries Using Quantitative High-Throughput Screening (AID 1296008; further: nearly all actives have a fitted effect of over 60% in size)). Details: Five cell lines viability, CellTiter-Glo ATP luminescence, 48-72 h; max response: hits give low values.
Outline: (§1)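 Cells exposed to compounds for 48 or 72 hr at 37 degrees Celsius. Viability read as ATP-coupled luminescence with CellTiter-Glo after 10 min at room temperature.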
On the % scale 0 is the no-effect control and ±100 the full control effect.

| Structure (SMILES) | outcome |
| --- | --- |
| C[C@@H]1O[C@@H](O[C@@H]2\C=C/C=C\C=C/C=C\C[C@H](C)OC(=O)/C=C\[C@H]3O[C@@H]3C[C@H](O)C[C@]3(O)C[C@@H](O)[C@@H](C(=O)O)[C@H](C2)O3)[C@H](O)[C@H](N)[C@@H]1O | inactive |
| CC(=O)c1ccc(O[C@@H]2OC[C@@H](O)[C@H](O)[C@H]2O[C@]2(CO)O[C@H](CO)[C@@H](O)[C@@H]2O)c(O)c1 | inactive |
| C=C1CC[C@@H]2[C@@](C)(CO[C@@H]3O[C@H](CO)[C@@H](O)[C@H](O)[C@H]3O)[C@H](O)CC[C@@]2(C)[C@@H]1CC/C(C)=C/CO[C@@H]1O[C@H](CO)[C@@H](O)[C@H](O)[C@H]1O | inactive |
| OC[C@@]1(O)CO[C@@H](OC[C@H]2O[C@@H](Oc3ccccc3)[C@H](O)[C@@H](O)[C@@H]2O)[C@@H]1O | inactive |
| NC1(c2ccc(NC(=O)c3ccnc(-c4cc(C(=O)O)ccn4)c3)cc2)CC1 | inactive |
| OC[C@@]1(O)CO[C@@H](OC[C@H]2O[C@@H](OCc3ccccc3)[C@H](O)[C@@H](O)[C@@H]2O)[C@@H]1O | inactive |
| CC1(C)CC2C(O)C3=C(CC(C)(O)C2C1)C(=O)OC3 (stereo not given) | inactive |
| COc1c2c(c(C)c3c1C(=O)OC3)OC1(C)CC(O)C34OC(O)(CCC3(C)C1C2)OC4(C)C (stereo not given) | inactive |
| COc1cc(C2OCC3(O)C(c4ccc(O[C@@H]5O[C@H](CO)[C@@H](O)[C@H](O)[C@H]5O)c(OC)c4)OCC23O)ccc1O (stereo not given in full) | inactive |
| CC1=CC2=C(C)C(=O)[C@](C)(O)[C@H](O)C2=CO1 | inactive |
| C[C@]12CCC[C@](C)(C(=O)O)C1[C@@H](O)[C@@H](O)C13CC(CCC12)C(CO)(O[C@@H]1O[C@H](CO)[C@@H](O)[C@H](O)[C@H]1O)C3 (stereo not given in full) | inactive |
| C=C1CCC2C(C)(C(=O)O)CCCC2(C)C1CC/C(C)=C\CO (stereo not given) | inactive |
| C=CC(C)(O)C1CC2C3(C)CCCC(C)(C)C3C(O)C(O)C2(C)O1 (stereo not given) | inactive |
| CC(C)(O)C1CCC2(C)CCCC(C)(O)C2C1 (stereo not given) | inactive |
| CC(=O)O[C@H]1C[C@@]2(C)[C@@H](CC[C@H]3[C@@]4(C)C=CC(=O)[C@@H](C)[C@@H]4[C@H](OC(C)=O)C(=O)[C@@]32C)/C1=C(\CCC=C(C)C)C(=O)O | inactive |
| COC(=O)C(Cc1ccccc1)NC(=O)c1ccccc1 (stereo not given) | inactive |

What follows are compounds tested on KB-3-1 in the same assay as above. Details: Five cell lines viability, CellTiter-Glo ATP luminescence, 48-72 h; max response: hits give low values.
Outline: as §1

| Structure (SMILES) | outcome | max response [%] |
| --- | --- | --- |
| CC(=O)O[C@@H]1[C@H](O[C@@H]2O[C@H](CO)[C@@H](O)[C@H](O)[C@H]2O)[C@@H](O[C@@H]2O[C@@H](C)[C@H](O)[C@@H](O[C@@H]3O[C@H](CO)[C@@H](O)[C@H](O)[C@H]3O)[C@H]2O)[C@H](OC(=O)[C@]23CCC(C)(C)C[C@H]2C2=CCC4[C@@]5(C)C[C@H](O)[C@H](O[C@@H]6O[C@H](C(=O)O)[C@@H](O)[C@H](O)[C@H]6O)[C@@](C)(C(=O)O)C5CC[C@@]4(C)[C@]2(C)CC3)O[C@@H]1C (stereo not given in full) | inactive | – |
| CC(=O)OCC1OC(O[C@H]2CC[C@@]3(C)C(CC[C@]4(C)C3CC=C3[C@@H]5CC(C)(C)CC[C@]5(C(=O)O)CC[C@]34C)[C@]2(C)CO)C(O)C(O)C1OC1OC(C)C(O)C(OC2OCC(O)C(O)C2O)C1O (stereo not given in full) | inactive | – |
| CC1=C[C@@H]2[C@H]3[C@@H]4O[C@@](C)(CC[C@H]4O)[C@H]3CC(=O)[C@]23C(=O)N[C@@H](CC(C)C)[C@@H]3[C@@H]1C | – | 9.19 |
| COc1cccc(CN(C(=O)CC(C)(C)C)C2CC(C(=O)N3CCNCC3)N(Cc3ccc4c(c3)OCO4)C2)c1 (stereo not given) | inactive | – |
| C/C=C/C=C/C(O)=C1/C(=O)[C@]2(C)C3/C(=C(O)/C=C/C=C/C)C(=O)C4(C)C1[C@]1(C)O[C@@]4(O)[C@@]3(C)O[C@@]12O | – | 0.929 |
| OC[C@H]1O[C@@H](OCCc2ccccc2)[C@H](O)[C@@H](O)[C@@H]1O | – | 6.47 |
| CCC(C)C(N)C(=O)NCCN1CCOCC1 (stereo not given) | – | 0.0309 |
| CC1CC2(O)OC(=O)C3=C2C(CCC3)[C@@]12C[C@@H](c1ccoc1)OC2=O (stereo not given in full) | inactive | – |
| Cc1nc2ccccc2c(-c2ccc3c4c(ccnc24)CCO3)c1[C@H](OC(C)(C)C)C(=O)O | – | -6.3 |
| NC[C@H]1CCC[C@@H](CNC(=O)[C@@H](Cc2c[nH]c3ccccc23)NC(=O)N2CCC3(C=Cc4ccccc43)CC2)C1 | inactive | – |
| CCC(C)/C=C(C)/C=C/C1=CC2=C(Cl)C(=O)C(C)(OC(C)=O)C(=O)C2=CN1C(CCC(=O)O)C(=O)O (stereo not given) | inactive | – |
| CC(C)C1NC(=O)C2CCCN2C1=O (stereo not given) | inactive | – |
| C=CC1(C)CC2CCC3C(C)(C(=O)O)CCCC3(C)C2=CC1=O (stereo not given) | inactive | – |
| CC(C)C1(O)C=C2C(=O)CC3C(C)(C(=O)O)CCCC3(C)C2CC1 (stereo not given) | – | -0.238 |
| COc1cccc(C)c1C(=O)O[C@@H]1C[C@H](O[C@H]2[C@H](O)C[C@H](O[C@@H]3CCC[C@H]4[C@H]3C=C[C@@H]3CCCC/C=C/[C@H]5C=C(C(=O)O)[C@@H](C)C[C@@]56OC(=O)C(=C6O)OC(=O)[C@@]34C)O[C@@H]2C)O[C@H](C)[C@H]1O | – | 6.21 |
| C=C(C(=O)OC)[C@]12O[C@@](C)(CC[C@@]3(O)/C(=C\C)C(=O)O[C@]3(C)C[C@@H]1OC(=O)C(CO)CN1CCCC1C(=O)O)CC2=O (stereo not given in full) | inactive | – |
| COC(=O)C1=CO[C@@H](O[C@@H]2O[C@H](CO)[C@@H](O)[C@H](O)[C@H]2O)[C@@H]2[C@@H](CO)[C@@H](O)C(O)[C@H]12 (stereo not given in full) | inactive | – |
| O=C(O)c1cc(O[C@@H]2O[C@H](CO)[C@@H](O)[C@H](O)[C@H]2O)ccc1O | – | 1.47 |
| C=C(CC/C=C(\C)C(=O)O)C1(O)CC=C(C)CC1 (stereo not given) | inactive | – |
| CC(C)=CCc1cc(O[C@@H]2O[C@H](CO[C@@H]3OC[C@](O)(CO)[C@H]3O)[C@@H](O)[C@H](O)[C@H]2O)ccc1O | inactive | – |

| Structure (SMILES) | outcome | max response [%] |
| --- | --- | --- |
| C=C1CCC2C(C)(C)CCC[C@]2(C)[C@H]1CC/C(C)=C/C(=O)O (stereo not given in full) | – | -7.37 |
| CCC(C)C1NC(=O)C2CCCN2C(=O)C(CC(O)CO)OC(=O)CCNC(=O)C(C)N(C)C(=O)C(C(C)C)N(C)C1=O (stereo not given) (cyclo([X13]PI[NMeV][NMeA][βAla]); configuration not given here) | – | 9.21 |
| Cc1cc(-c2nncc3c(C(C)(C)C)c(OCc4ncnn4C)nn23)no1 | – | 6.49 |
| C[C@@H]1O[C@@H](O[C@@H]2\C=C/C=C\C=C/C=C\C[C@H](C)OC(=O)/C=C\[C@H]3O[C@@H]3C[C@H](O)C[C@]3(O)C[C@@H](O)[C@@H](C(=O)O)[C@H](C2)O3)[C@H](O)[C@H](N)[C@@H]1O | inactive | – |
| CC(=O)c1ccc(O[C@@H]2OC[C@@H](O)[C@H](O)[C@H]2O[C@]2(CO)O[C@H](CO)[C@@H](O)[C@@H]2O)c(O)c1 | inactive | – |
| C=C1CC[C@@H]2[C@@](C)(CO[C@@H]3O[C@H](CO)[C@@H](O)[C@H](O)[C@H]3O)[C@H](O)CC[C@@]2(C)[C@@H]1CC/C(C)=C/CO[C@@H]1O[C@H](CO)[C@@H](O)[C@H](O)[C@H]1O | – | -3.96 |
| OC[C@@]1(O)CO[C@@H](OC[C@H]2O[C@@H](Oc3ccccc3)[C@H](O)[C@@H](O)[C@@H]2O)[C@@H]1O | – | 0.107 |
| NC1(c2ccc(NC(=O)c3ccnc(-c4cc(C(=O)O)ccn4)c3)cc2)CC1 | inactive | – |
| OC[C@@]1(O)CO[C@@H](OC[C@H]2O[C@@H](OCc3ccccc3)[C@H](O)[C@@H](O)[C@@H]2O)[C@@H]1O | inactive | – |
| CC1(C)CC2C(O)C3=C(CC(C)(O)C2C1)C(=O)OC3 (stereo not given) | inactive | – |
| COc1c2c(c(C)c3c1C(=O)OC3)OC1(C)CC(O)C34OC(O)(CCC3(C)C1C2)OC4(C)C (stereo not given) | – | 7.14 |
| COc1cc(C2OCC3(O)C(c4ccc(O[C@@H]5O[C@H](CO)[C@@H](O)[C@H](O)[C@H]5O)c(OC)c4)OCC23O)ccc1O (stereo not given in full) | – | 7.65 |
| CC1=CC2=C(C)C(=O)[C@](C)(O)[C@H](O)C2=CO1 | – | 6.84 |
| C[C@]12CCC[C@](C)(C(=O)O)C1[C@@H](O)[C@@H](O)C13CC(CCC12)C(CO)(O[C@@H]1O[C@H](CO)[C@@H](O)[C@H](O)[C@H]1O)C3 (stereo not given in full) | – | 8.89 |
| C=C1CCC2C(C)(C(=O)O)CCCC2(C)C1CC/C(C)=C\CO (stereo not given) | inactive | – |
| C=CC(C)(O)C1CC2C3(C)CCCC(C)(C)C3C(O)C(O)C2(C)O1 (stereo not given) | inactive | – |
| CC(C)(O)C1CCC2(C)CCCC(C)(O)C2C1 (stereo not given) | – | 8.99 |
| CC(=O)O[C@H]1C[C@@]2(C)[C@@H](CC[C@H]3[C@@]4(C)C=CC(=O)[C@@H](C)[C@@H]4[C@H](OC(C)=O)C(=O)[C@@]32C)/C1=C(\CCC=C(C)C)C(=O)O | – | 5.79 |
| COC(=O)C(Cc1ccccc1)NC(=O)c1ccccc1 (stereo not given) | – | 6.61 |
